The panel holds about 79,000 compounds, 15% with a hit somewhere; the sample as a whole holds those more often. Unmarked numbers belong to inactive results. Calls of active or inactive are those of the source. Rule as the data show it: active = growth inhibition above about 70%; inactive = the rest.
Experiments:
[1] = NCI Yeast Anticancer Drug Screen. Data for the rad50 strain (AID 155);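 also: 0% = growth of vehicle-only cultures of the same strain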; conditions: S. cerevisiae rad50 strain growth inhibition; at 50.0 µM; hits give high values
Summary of the method: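 Readout: growth inhibition relative to vehicle-treated cultures. Compound exposure was carried out in a genetically defined yeast strain deficient in DNA damage repair.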

[2] = NCI Yeast Anticancer Drug Screen. Data for the mec2-1 strain (AID 157); conditions: S. cerevisiae mec2-1 strain, at 50.0 µM, hits give high values
Summary of the method: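 Using mec2-1 yeast: add compound, measure growth, express inhibition versus vehicle-treated cultures.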

[3] = NCI Yeast Anticancer Drug Screen. Data for the sgs1 mgt1 strain (AID 161);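 also: 0% = growth of cultures given vehicle only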; conditions: S. cerevisiae sgs1 mgt1 strain, at 50.0 µM, hits give high values
Summary of the method: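 This yeast growth screen uses a strain with defined DNA-repair lesions; compound-treated growth is compared with vehicle-treated growth.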

[4] = NCI Yeast Anticancer Drug Screen. Data for the cln2 rad14 strain (AID 165);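 also: 0% = growth equal to vehicle treated cultures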; conditions: S. cerevisiae cln2 rad14 strain, at 50.0 µM, hits give high values
Summary of the method: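 Yeast strain cln2 rad14, bearing defects in cell cycle control and DNA repair, serves as the test system; values reflect growth inhibition compared with vehicle.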

[5] = NCI Yeast Anticancer Drug Screen. Data for the bub3 strain (AID 167); conditions: S. cerevisiae bub3 mutant strain, at 50.0 µM, hits give high values
Summary of the method: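 Readout: yeast growth inhibition, expressed relative to vehicle-only wells. The test organism is a mutant strain from a panel with lesions in DNA repair or checkpoint genes.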

[6] = NCI Yeast Anticancer Drug Screen. Data for the mlh1 rad18 strain (AID 175); conditions: S. cerevisiae mlh1 rad18 strain growth inhibition; at 50.0 µM; hits give high values
Summary of the method: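 Steps: expose repair-defective yeast to compound; measure growth; express inhibition against vehicle-treated controls.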

Structure (SMILES)	growth inhibition [1]	growth inhibition [2]	growth inhibition [3]	growth inhibition [4]	growth inhibition [5]	growth inhibition [6]
O=C(NCC(F)(F)C(F)(F)C(F)(F)C(F)(F)C(F)(F)C(F)(F)C(F)(F)F)Oc1ccccc1	39.2%	3.3%	26.7%	9.45%	-2.05%	3.35%
OC1(c2ccc(F)cc2)CCNCC1	21.5%	-7.55%	33.9%	20.4%	19%	7.2%
CCCCCCCCCCCCCCCCS(=O)(=O)N/N=C(/c1ccc(Cl)cc1)N1CCCCC1	-18.2%	-32.1%	3.25%	21.2%	-10.2%	-4.85%
CC(C)C/C(=N\NC(N)=O)C1=CCCCC1	10.8%	4.2%	-1.15%	-40.5%	-0.1%	11.7%
N#CC(CC(=O)NN)C(=O)NN (stereo not given)	-20.4%	-8.9%	-21%	-12.4%	-38.7%	-22.5%
COc1cc2c(cc1OC)C1Cc3ccc(OC)c(OC)c3C[N+]1([O-])CC2 (stereo not given)	-24.9%	-16.8%	-6.95%	9.6%	-15.6%	-3.2%
COc1ccc(COC(=O)Nc2ccccc2Cl)cc1	5.85%	-9.45%	-4.9%	-6.9%	17%	-6.35%
CCN(CC)CCN(C)C(O)(C(=O)c1ccccc1)C1CCCC1 (stereo not given)	8.9%	15.2%	2.3%	-4.35%	0.45%	32%
CCCCn1[nH]c(=O)ccc1=O	16.9%	7.6%	1.9%	11.4%	-8.45%	-3.3%
COC1(OC)N=C(N)C2(C#N)/C(=N/N(C)C)CC(C)C12C#N (stereo not given)	11.9%	4.35%	-18.4%	-16.1%	-22.8%	-40.7%
O=C(O)C(Cc1c[nH]c2ccccc12)Nc1ccc([N+](=O)[O-])cc1[N+](=O)[O-] (stereo not given)	-27.7%	-3.95%	13.8%	-10.7%	3.6%	7.55%
CC(C)=CCC/C(C)=C/c1cc(C(=O)O)c2c(ccc3ccccc32)n1	9.6%	10.5%	6.7%	11.3%	25.1%	14.3%
OCc1ccc(F)cc1CO	-12.4%	-2.35%	-2.85%	-17.1%	-11.2%	11.9%
COc1ccc2ncc(C)c(CO)c2c1	3.25%	-6.05%	-1.65%	-50.9%	0.75%	-2.65%
OCC(O)C(OC1OC(CO)C(O)C(O)C1O)C(O)c1cnn(-c2ccccc2)n1 (stereo not given)	-0.05%	8.6%	-24.3%	-14.7%	-1.5%	15.2%
C[n+]1cc(Br)c2ccccc2c1	4.05%	-6.25%	3.4%	-13.2%	1.4%	3.45%
O=C(O)C(CCCN1C(=O)c2ccccc2C1=O)N1C(=O)c2ccccc2C1=O (stereo not given)	-13.1%	-3.3%	-12.3%	-13.8%	-0.35%	-6.95%
CCCNC(=O)Cn1c(C)cc2ccccc21	6.55%	6.25%	26.2%	22.7%	15.4%	-82.5%
CCOC(=O)C1CCN(S(=O)(=O)c2ccccc2)CC1	3.4%	-7.3%	11.8%	-38.1%	18.6%	-6.15%
COC(=O)N/N=C(/C)c1ccco1	8.75%	27.9%	3.55%	1.55%	14.8%	16.2%

Structure (SMILES)	growth inhibition [1]	growth inhibition [2]	growth inhibition [3]	growth inhibition [4]	growth inhibition [5]	growth inhibition [6]
CCCOCC(O)CNCCNCC(O)COCCC (stereo not given)	4.1%	-2.7%	8.15%	-34.5%	-3.65%	7.3%
[N-]=[N+]=Nc1ccccc1C(=O)NCCCNC(=O)c1ccccc1N=[N+]=[N-]	-0.25%	-23.1%	25%	1.8%	19.4%	16%
CCOc1c2ccsc2c(OCC)c2ccsc12	-14.9%	-25.8%	-10.2%	6.05%	-5.15%	-35.8%
COC(=O)C1C(O)C(C)C(O)C(C)(O)C=C(C)C2=C3C(=C(C)C(=O)c4c(O)c(c(C)c(OC(C)=O)c43)NC(=O)C(C)=C/C=C\C(C)(O)C(O)C(C)C1O)OCO2 (stereo not given)	14.3%	1.65%	0.85%	-1.55%	3.85%	6.25%
O=C(Cn1c2c(c3ccccc31)CCCC2)NC1CCCCC1	2.6%	-28.4%	21.9%	30.3%	1.25%	9.7%
COc1ccccc1NC(=O)N(Cc1ccccc1)C(C)(C)C	12.2%	9.35%	30.4%	-10.2%	19.3%	33.2%
Cc1c2cnccc2c(C)c2c1c1ccccc1n2CCCCCC#N	98.8% (active)	99.1% (active)	99.2% (active)	98.1% (active)	98.5% (active)	98.8% (active)
CC1(c2cccc[n+]2Cc2ccccc2S(=O)(=O)[O-])OCCO1	5.5%	-3.6%	-8.95%	0.3%	-3.95%	-21.6%
CC(=N/Nc1ccc([N+](=O)[O-])cc1[N+](=O)[O-])/C(C)=C/C1C=CCCC1(C)C (stereo not given)	21.2%	-2.75%	8.5%	3%	16.1%	6.65%
O=C(NCCCl)NCc1cccc2c1CCCC2	-12.5%	9.75%	-3.85%	-26.4%	-3.1%	-24.2%
CCOC(OCC)C(=O)NC(C)c1ccc(O)c(OC)c1 (stereo not given)	-20.8%	7.95%	0.2%	-12.2%	-7.4%	3.2%
O=C1NC(=O)C(c2ccc(Cl)cc2)N1 (stereo not given)	0%	-10.8%	-6.3%	-5.3%	-3.75%	-15.2%
Cc1ccc([N+](=O)[O-])cc1NC(=O)C(=O)Cc1occc(=O)c1O	-12.6%	-6%	0.65%	-3.45%	-8.85%	-6.95%
O=C(O)CCCC(=O)c1ccccc1	5%	-8.65%	4.85%	-9.05%	-5.9%	20.1%
COc1cc2c(cc1OC)C(Cc1ccccc1CCCl)=NCC2	15.1%	8.65%	-31.8%	-1.8%	-24.7%	2.45%
CCN(CC)C(=O)Cc1c(C(=O)N(CC)CC)c(=O)nc2sccn12	-27.2%	-15.8%	-30.8%	-23.3%	-25%	-43.6%
Cn1c(=O)cnc2c3ccccc3ccc21	22.8%	5.15%	23.6%	15.8%	18.4%	19.6%
CC1(C)OC(CP(=O)(c2ccccc2)c2ccccc2)C(CP(=O)(c2ccccc2)c2ccccc2)O1 (stereo not given)	23.1%	13.1%	15.4%	18.2%	-2.2%	13.2%
COc1ccc2c(C#N)cc3c4ccccc4ncc3c2c1	16.6%	7%	-9.6%	19.1%	-4.35%	-10.8%
O=C(Nc1ccn(CCOC(=O)c2ccccc2)c(=O)n1)c1ccccc1	-9.4%	-21.3%	22.8%	14.6%	23.7%	47.6%

Source: PubChem BioAssay (NCI)
